Test [1] can be described thus: qHTS assay to test for compound auto fluorescence at 535 nm (green) in HEK293 cells (AID 720680). (In general: In qHTS, concentration-response curves come from the screen itself.)
Test [2] can be described thus: qHTS assay to test for compound auto fluorescence at 460 nm (blue) in HEK293 cell free culture (AID 720681). In outline:
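Blue fluorescence (Ex 405/Em 460 nm, triamterene-equivalent) was read immediately after pin transfer of compound or DMSO into medium (DMEM, 10% FBS) without cells.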

A short description of test [3]: qHTS assay to test for compound auto fluorescence at 590 nm (red) in HEK293 cell free culture (AID 720683). The method, boiled down:
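Red-channel autofluorescence of compounds in culture medium (DMEM, 10% FBS), no cells, measured at 540/590 nm. Rose Bengal sodium is the reference fluorophore for equivalence.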

Test [4] is described as follows: qHTS assay to test for compound auto fluorescence at 590 nm (red) in HepG2 cell free culture (AID 720684). In outline: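 No cells present: MEM + 10% FBS only. Compound pinned in, red label read (540/590 nm). Activity = fluorescence equivalent to Rose Bengal sodium.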
The nature of test [5]: qHTS assay to test for compound auto fluorescence at 460 nm (blue) in HepG2 cell free culture (AID 720685). The method, boiled down: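 Cell-free plates of MEM plus 10% FBS received 23 nL compound or DMSO vehicle; blue-channel (405/460 nm) intensity scored against triamterene as reference fluorophore.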
The nature of test [6]: qHTS assay to test for compound auto fluorescence at 535 nm (green) in HepG2 cell free culture (AID 720686).
Test [7] is described as follows: qHTS assay to test for compound auto fluorescence at 460 nm (blue) in HepG2 cells (AID 720687). The method, boiled down: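 Blue-channel autofluorescence (Ex/Em 405/460 nm, triamterene-equivalent) was measured after 1 hr compound exposure at 37 C, 5% CO2. Cells were HepG2, plated overnight at 37 C in MEM plus 10% FBS.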
Test [8] has as its target Glucocorticoid receptor (Homo sapiens) (UniProt P04150). Put plainly: qHTS assay to identify small molecule agonists of the glucocorticoid receptor (GR) signaling pathway (AID 720691; active = well fitted activation curve with a large enough effect in the signal ratio in the repeat runs, not every such curve was filed as active; the % refers to the signal ratio). The method, boiled down:
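Agonist-mode qHTS in HeLa cells stably expressing a glucocorticoid-response-element beta-lactamase reporter. Fluorescence intensity read with FRET substrate (2 h, room temperature) after 18 h compound treatment at 37 C.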

Test [9] shares this target. Put plainly: qHTS assay to identify small molecule antagonists of the glucocorticoid receptor (GR) signaling pathway (AID 720692; active = well fitted inhibition curve with a large enough effect in the signal ratio in the repeat runs, not every such curve was filed as active; the % refers to the signal ratio). In outline: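 Inhibition of dexamethasone-driven (5 nM final) beta-lactamase expression was measured in GRE-reporter HeLa cells over 18 h at 37C. Fluorescence was read after 2 h with the B/G FRET substrate at room temperature.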
Test [10] can be described thus: qHTS assay to identify small molecule antagonists of the glucocorticoid receptor (GR) signaling pathway - cell viability counter screen (AID 720693). Note: nearly all actives have a fitted effect of over 55% in size.
A short description of test [11]: qHTS assay for identifying genotoxic compounds that show differential cytotoxicity against isogenic chicken DT40 cell lines with known DNA damage response pathways - wild type cell line (AID 743012). Note: nearly all actives have a fitted effect of over 60% in size. Note: potency is the fitted concentration of half-maximal effect. In outline: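 Viability by ATP luminescence (CellTiter-Glo, 30 min RT) after 40 h compound treatment at 37 C/5% CO2, using 300 parental DNA repair-proficient DT40 cells per well.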

The nature of test [12]: qHTS assay for identifying genotoxic compounds that show differential cytotoxicity against isogenic chicken DT40 cell lines with known DNA damage response pathways - Rev3 mutant cell line (AID 743014). Note: nearly all actives have a fitted effect of over 55% in size. Note: potency is the fitted concentration of half-maximal effect.
The nature of test [13]: qHTS assay for identifying genotoxic compounds that show differential cytotoxicity against isogenic chicken DT40 cell lines with known DNA damage response pathways - Rad54/Ku70 mutant cell line (AID 743015). Note: nearly all actives have a fitted effect of over 60% in size. Note: potency is the fitted concentration of half-maximal effect.
Test [14] can be described thus: qHTS assay to identify small molecule antagonists of the androgen receptor (AR) signaling pathway - cell viability counter screen (AID 743033; note: nearly all actives have a fitted effect of over 45% in size; note: potency is the fitted concentration of half-maximal effect).
The nature of test [15]: qHTS assay to identify small molecule antagonists of the androgen receptor (AR) signaling pathway using the MDA cell line - cell viability counter screen (AID 743041; note: nearly all actives have a fitted effect of over 45% in size). In outline: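 Using the breast carcinoma line MDA-kb2 AR-luc, test chemicals were co-incubated with R1881 for 16 h; CellTiter-Fluor reagent, added at 15.5 h, provided a fluorescence measure of live cells.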

The nature of test [16]: qHTS assay to identify small molecule antagonists of the thyroid receptor (TR) signaling pathway - cell viability counter screen (AID 743064). Note: nearly all actives have a fitted effect of over 50% in size. The method, boiled down:
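In-well cytotoxicity read by CellTiter-Fluor (30 min, 37 C) following 23.5 h exposure of GH3 cells bearing a TRE-luciferase sensor. Compounds were added alongside 1 nM (final) T3 to drive TR transactivation.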

The nature of test [17]: qHTS assay to test for compound auto fluorescence at 535 nm (green) in HEK293 cell free culture (AID 720682). The method, boiled down: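 Compounds were pin-transferred into cell-free DMEM with 10% FBS, and green fluorescence was read at excitation 485 nm and emission 535 nm. Intensities were expressed as fluorescein-equivalent values.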
Test [18] deals with Androgen receptor (Homo sapiens) (UniProt P10275). Put plainly: qHTS assay to identify small molecule antagonists of the androgen receptor (AR) signaling pathway (AID 743035; active = well fitted inhibition curve with a large enough effect in the signal ratio in the repeat runs, not every such curve was filed as active; the % refers to the signal ratio). In outline:
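Antagonist mode: AR-bla HEK293 cells co-treated with test compounds and agonist R1881 for 16 h at 37C, 5% CO2. Beta-lactamase activity read as FRET fluorescence after 2 h room-temperature substrate loading.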

For test [19] the target is unchanged. Briefly: qHTS assay to identify small molecule agonists of the androgen receptor (AR) signaling pathway (AID 743036; active = well fitted activation curve with a large enough effect in the signal ratio in the repeat runs, with a control signal flat, not every such curve was filed as active; the % refers to the signal ratio). In outline:
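Activation was read as beta-lactamase FRET signal from LiveBLAzer B/G substrate, added for 2 h at room temperature. Before that, GeneBLAzer AR-UAS-bla GripTite (HEK293) cells had 16 h compound exposure at 37C.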

The target is the same in test [20]. Put plainly: qHTS assay to identify small molecule agonists of the androgen receptor (AR) signaling pathway using the MDA cell line (AID 743040; note: nearly all actives have a fitted effect of over 20% in size). The method, boiled down: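 Stable MMTV-luciferase reporter in MDA-kb2 cells; note the promoter carries GR as well as AR response elements. 16 h compound treatment, 37C, 0% CO2; ONE-Glo luminescence endpoint.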

SMILES strings stand for the structures. Values joined by “and” are separate entries in the source; they are usually repeats but may differ in a detail not shown here. Equal entries are not always repeated. Records with an inconclusive call do not appear. Some structures have more than one record in an assay (separate samples or runs), and their calls can disagree. Active and inactive are the calls of the source. Unless noted, calls come from the whole dose curve; as a rule, active = well fitted curve in the direction sought with a large enough effect in the repeat runs; inconclusive = weak or mixed curves; inactive = no such curve, though single readings can be large; an effect the other way counts as inactive or inconclusive.

Sequence of Glucocorticoid receptor (Homo sapiens) (P04150 whole entry, looked up): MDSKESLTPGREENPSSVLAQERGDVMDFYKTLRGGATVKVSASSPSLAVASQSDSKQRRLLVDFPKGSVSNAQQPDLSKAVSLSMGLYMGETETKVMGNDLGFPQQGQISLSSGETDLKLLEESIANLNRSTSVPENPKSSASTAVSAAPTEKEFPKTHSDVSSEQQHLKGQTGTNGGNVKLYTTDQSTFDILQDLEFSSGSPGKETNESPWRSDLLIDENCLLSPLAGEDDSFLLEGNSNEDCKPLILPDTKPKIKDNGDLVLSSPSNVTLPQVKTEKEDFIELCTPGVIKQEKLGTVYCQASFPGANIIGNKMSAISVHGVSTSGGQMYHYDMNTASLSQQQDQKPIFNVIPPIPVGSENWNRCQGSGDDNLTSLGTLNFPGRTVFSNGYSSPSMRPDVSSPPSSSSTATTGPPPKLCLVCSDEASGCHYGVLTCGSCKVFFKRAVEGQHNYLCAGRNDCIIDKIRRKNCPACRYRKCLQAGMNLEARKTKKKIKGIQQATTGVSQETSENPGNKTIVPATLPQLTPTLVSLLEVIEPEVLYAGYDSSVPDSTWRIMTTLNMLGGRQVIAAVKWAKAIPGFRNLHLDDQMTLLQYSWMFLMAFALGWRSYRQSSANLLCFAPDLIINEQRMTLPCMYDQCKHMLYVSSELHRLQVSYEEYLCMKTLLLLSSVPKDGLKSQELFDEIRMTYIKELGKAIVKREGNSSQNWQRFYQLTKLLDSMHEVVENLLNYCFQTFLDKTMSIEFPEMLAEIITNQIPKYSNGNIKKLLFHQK
Sequence of Androgen receptor (Homo sapiens) (P10275 whole entry, looked up): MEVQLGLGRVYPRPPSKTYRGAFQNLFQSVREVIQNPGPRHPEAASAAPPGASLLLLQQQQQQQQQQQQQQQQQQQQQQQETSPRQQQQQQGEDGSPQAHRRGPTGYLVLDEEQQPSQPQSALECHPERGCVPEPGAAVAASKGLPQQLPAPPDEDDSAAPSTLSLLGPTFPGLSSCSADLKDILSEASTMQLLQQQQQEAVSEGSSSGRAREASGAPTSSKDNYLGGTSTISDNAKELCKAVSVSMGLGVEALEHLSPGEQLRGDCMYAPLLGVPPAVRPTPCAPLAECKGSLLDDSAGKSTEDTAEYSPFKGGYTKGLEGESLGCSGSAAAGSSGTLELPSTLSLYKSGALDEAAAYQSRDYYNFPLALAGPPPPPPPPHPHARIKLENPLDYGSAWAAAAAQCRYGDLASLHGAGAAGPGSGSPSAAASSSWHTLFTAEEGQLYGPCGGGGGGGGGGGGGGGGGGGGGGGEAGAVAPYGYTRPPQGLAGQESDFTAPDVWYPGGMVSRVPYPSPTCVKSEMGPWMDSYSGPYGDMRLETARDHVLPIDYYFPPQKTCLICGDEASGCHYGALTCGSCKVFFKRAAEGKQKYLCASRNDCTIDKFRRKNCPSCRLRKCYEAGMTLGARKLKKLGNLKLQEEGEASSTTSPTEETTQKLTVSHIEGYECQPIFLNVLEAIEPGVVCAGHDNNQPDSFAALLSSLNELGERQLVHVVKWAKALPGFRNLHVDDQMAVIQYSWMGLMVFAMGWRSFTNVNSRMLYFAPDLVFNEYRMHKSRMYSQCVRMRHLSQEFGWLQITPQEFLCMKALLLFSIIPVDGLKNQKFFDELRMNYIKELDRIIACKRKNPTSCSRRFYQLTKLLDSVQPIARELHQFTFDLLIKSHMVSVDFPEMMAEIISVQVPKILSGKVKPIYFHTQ

With `COC(=O)c1ccccc1S(=O)(=O)NC(=O)Nc1nc(C)cc(C)n1`, the compound was called inactive in test [1], in test [2], in test [3], in [4], in [5] and in test [6]. For the same compound, the compound was classed as inactive in [7] and in test [8]. Besides, the Potency result in [9], in test [10], in test [11], in test [12], in [13] and in test [14] was “inactive” throughout. Besides, the Potency entry in [15] and in [16] was “inactive” throughout.
As to `CNCC(=O)c1ccc(O)c(O)c1`, the result in test [1], in test [2], in test [3], in test [4], in [5] and in [6] was inactive. For the same compound, the call in test [7] and in test [8] was inactive. Further, the Potency result in test [9], in test [10], in [11], in test [12], in test [13] and in test [14] was “inactive” in each case. In addition, the Potency entry in [15] and in test [16] was “inactive” each time.
Regarding `CC(Cl)(Cl)[N+](=O)[O-]`, the outcome in test [2], in test [17], in test [3], in test [4], in [5] and in test [6] was inactive. Moreover, the compound was called inactive in [7], in test [8] and in test [19]. For the same compound, the Potency result in test [9], in test [10], in test [11], in [12], in test [13] and in test [14] was “inactive” in each case. In addition, the Potency result in [18], in test [20], in test [15] and in test [16] was “inactive” throughout.
For the compound `Nc1cnn(-c2ccccc2)c(=O)c1Cl`, the compound was called inactive in [1], in test [2], in test [3], in [4], in test [5] and in test [6]. The compound was called inactive in [7] and in [8]. The Potency entry in test [9], in test [10], in [11], in test [13], in [14] and in test [15] was “inactive” throughout. In addition, in [16], the Potency result is “inactive”.
As for `CCOC(=O)/C=C(C)/C=C/C[C@@H](C)CCCC(C)C`, the compound was called inactive in [1], in [2], in test [3], in test [4], in test [5] and in [6]. In addition, the call in test [8] was inactive. Further, the Potency entry in test [9], in [10], in [14] and in [15] was “inactive” throughout. For the same compound, the Potency was 30.6 µM (active) in [11]; 54.5 µM (active) in test [12]; “inactive and 43.3 µM (active)” in test [13].
Take `CC(C)CP(=S)(S)CC(C)C`: the outcome in test [1], in test [2], in test [3], in [4], in test [5] and in [6] was inactive. Further, the compound was called inactive in [7] and in [8]. Besides, the Potency entry in test [9], in test [10], in [15] and in test [16] was “inactive” in each case. For the same compound, the Potency in test [11] was 13.7 µM (active); in [12], 13.7 µM (active); in test [13] it was 8.63 µM (active); in [14], 17.4 µM (active).
In the case of `C=C(C)[C@@H]1CC=C(C=O)CC1`, the compound was classed as inactive in test [1], in test [2], in test [3], in test [4], in test [5] and in [6]. Besides, in [7], the call was inactive. Besides, the Potency result in test [10], in test [14], in test [15] and in [16] was “inactive” in each case. Besides, the Potency in test [11] was 54.5 µM (active); in test [12], 61.1 µM (active); in [13] it was 54.5 µM (active).
In the case of `CCCCc1ccc(O)cc1`, the outcome in [1], in test [2], in test [3], in test [4], in test [5] and in [6] was inactive. For the same compound, in test [8], the result was inactive. Also, the Potency entry in test [9], in test [10], in [11], in test [12], in test [13] and in [14] was “inactive” in each case. The Potency result in test [16] is “inactive”.
`C1CCC(C2CCCCC2)CC1`: the outcome in [1], in [2], in test [3], in [4], in test [5] and in test [6] was inactive. Further, the result in [7] was inactive. The Potency result in test [10], in test [14] and in test [16] was “inactive” in each case. For the same compound, the Potency in [12] and in [13] was 54.5 µM (active) each time.

The values are drawn from PubChem BioAssay (Tox21).
